Read-out in experiment [1]: Tissue plasminogen activator (tPA), PLAT (gene 5327)
Nature of the experiment: BSK_BE3C_tPA: BioMAP Diversity Plus: BE3C Assay for Tissue plasminogen activator (tPA) Biomarker Activity (AID 2283041).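 For outcome: tPA level quantified by ELISA one day after compound addition.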 The settings on record: primary human bronchial epithelial cells; actives raise or lower the signal. The method, boiled down: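 Using human lung primary bronchial epithelial cells, tPA was measured by ELISA 24 h after dosing; data fitted relative to DMSO.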

Read-out in experiment [2]: Interleukin-8 (IL8), CXCL8 (gene 3576)
Nature of the experiment: BSK_CASM3C_IL8: BioMAP Diversity Plus: CASM3C Assay for Interleukin-8 (IL8) Biomarker Activity (AID 2283042).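 Note: IL-8 protein level quantified by ELISA.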 The settings on record: primary human coronary artery smooth muscle cells; actives raise or lower the signal.

Read-out in experiment [3]: Human Leukocyte Antigen - DR isotype (HLADR), HLA-DRA (gene 3122)
Nature of the experiment: BSK_CASM3C_HLADR: BioMAP Diversity Plus: CASM3C Assay for Human Leukocyte Antigen - DR isotype (HLADR) Biomarker Activity (AID 2283043).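 Note: cell-surface HLA-DR protein level quantified by ELISA.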 The note with it: primary human coronary artery smooth muscle cells; actives raise or lower the signal.

Read-out in experiment [4]: Macrophage colony-stimulating factor (MCSF), CSF1 (gene 1435)
Nature of the experiment: BSK_CASM3C_MCSF: BioMAP Diversity Plus: CASM3C Assay for Macrophage colony-stimulating factor (MCSF) Biomarker Activity (AID 2283044).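 Note: M-CSF protein amount quantified by ELISA after 24 h exposure.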 The note with it: primary human coronary artery smooth muscle cells; actives raise or lower the signal.

Read-out in experiment [5]: Low-density lipoprotein receptor (LDLR), LDLR (gene 3949)
The experiment can be described thus: BSK_CASM3C_LDLR: BioMAP Diversity Plus: CASM3C Assay for Low-density lipoprotein receptor (LDLR) Biomarker Activity (AID 2283045).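 Note: LDLR protein level on the cell surface quantified by ELISA.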 The settings on record: primary human coronary artery smooth muscle cells; actives raise or lower the signal.

Read-out in experiment [6]: Monocyte Chemoattractant Protein-1 (MCP1), CCL2 (gene 6347)
The experiment can be described thus: BSK_CASM3C_MCP1: BioMAP Diversity Plus: CASM3C Assay for Monocyte Chemoattractant Protein-1 (MCP1) Biomarker Activity (AID 2283046).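 Note: MCP-1 level quantified by ELISA 24 h after dosing.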 The note with it: primary human coronary artery smooth muscle cells; actives raise or lower the signal.

Experiment [7] in a line: BSK_CASM3C_Proliferation: Cell Proliferation Assessment in the BioMAP Diversity Plus: CASM3C Assay (AID 2283047).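 Note: sulforhodamine B total protein stain as relative cell number at 560 nm; sub-confluent cells exposed 48 h before staining; fitted both ways against DMSO so gain or loss of cell number.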 The settings on record: primary human coronary artery smooth muscle cells.
Read-out in experiment [8]: Monokine induced gamma interferon (MIG), CXCL9 (gene 4283)
The experiment can be described thus: BSK_CASM3C_MIG: BioMAP Diversity Plus: CASM3C Assay for Monokine induced gamma interferon (MIG) Biomarker Activity (AID 2283048).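 Note: MIG protein level measured by ELISA.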 The settings on record: primary human coronary artery smooth muscle cells; actives raise or lower the signal.

Read-out in experiment [9]: serum amyloid A (SAA), SAA1 (gene 6288)
Nature of the experiment: BSK_CASM3C_SAA: BioMAP Diversity Plus: CASM3C Assay for serum amyloid A (SAA) Biomarker Activity (AID 2283049).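 Note: SAA protein level quantified by ELISA.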 The settings on record: primary human coronary artery smooth muscle cells; actives raise or lower the signal.

Experiment [10] can be described thus: BSK_CASM3C_SRB: Viability Assessment in the BioMAP Diversity Plus: CASM3C Assay (AID 2283050).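 Note: total protein by SRB staining as cytotoxicity measure in parallel cultures; cells exposed to compound for 24 h.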 The settings on record: primary human coronary artery smooth muscle cells.
Read-out in experiment [11]: Thrombomodulin, THBD (gene 7056)
The experiment can be described thus: BSK_CASM3C_Thrombomodulin: BioMAP Diversity Plus: CASM3C Assay for Thrombomodulin Biomarker Activity (AID 2283051).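 Note: thrombomodulin protein level measured by ELISA 24 h after dosing.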 The settings on record: primary human coronary artery smooth muscle cells; actives raise or lower the signal.

Read-out in experiment [12]: Tissue Factor, F3 (gene 2152)
Nature of the experiment: BSK_CASM3C_TissueFactor: BioMAP Diversity Plus: CASM3C Assay for Tissue Factor Biomarker Activity (AID 2283052).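 Note: cell surface tissue factor protein level read by ELISA.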 The settings on record: primary human coronary artery smooth muscle cells; actives raise or lower the signal.

Read-out in experiment [13]: Interferon-gamma inducible Protein 10 (IP10), CXCL10 (gene 3627)
Nature of the experiment: BSK_hDFCGF_IP10: BioMAP Diversity Plus: hDFCGF Assay for Interferon-gamma inducible Protein 10 (IP10) Biomarker Activity (AID 2283053). The note with it: primary human foreskin fibroblasts; actives raise or lower the signal. Summed up: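 Chemical-treated human skin fibroblasts (primary) were sampled at 24 h for IP-10 by ELISA. Both increases and decreases relative to DMSO were scored.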

Read-out in experiment [14]: Urokinase-type plasminogen activator receptor (uPAR), PLAUR (gene 5329)
Nature of the experiment: BSK_CASM3C_uPAR: BioMAP Diversity Plus: CASM3C Assay for Urokinase-type plasminogen activator receptor (uPAR) Biomarker Activity (AID 2283054).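 Note: cell-surface uPAR protein level quantified by ELISA.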 The settings on record: primary human coronary artery smooth muscle cells; actives raise or lower the signal.

Read-out in experiment [15]: Vascular cell adhesion molecule 1 (VCAM1), VCAM1 (gene 7412)
Nature of the experiment: BSK_CASM3C_VCAM1: BioMAP Diversity Plus: CASM3C Assay for Vascular cell adhesion molecule 1 (VCAM1) Biomarker Activity (AID 2283055).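 Note: VCAM-1 protein level quantified by ELISA on the cells.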 The settings on record: primary human coronary artery smooth muscle cells; actives raise or lower the signal.

Read-out in experiment [16]: Collagen III, COL3A1 (gene 1281)
The experiment can be described thus: BSK_hDFCGF_CollagenIII: BioMAP Diversity Plus: hDFCGF Assay for Collagen III Biomarker Activity (AID 2283056). The settings on record: primary human foreskin fibroblasts; actives raise or lower the signal. Summed up: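 ELISA read-out of collagen III from human skin fibroblast cultures sampled 24 h post-dosing. Values were derived by bidirectional fitting relative to the DMSO vehicle control.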

Read-out in experiment [17]: Epidermal growth factor receptor (EGFR), EGFR (gene 1956)
The experiment can be described thus: BSK_hDFCGF_EGFR: BioMAP Diversity Plus: hDFCGF Assay for Epidermal growth factor receptor (EGFR) Biomarker Activity (AID 2283057). The settings on record: primary human foreskin fibroblasts; actives raise or lower the signal. Summed up:
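Cell-based multiplexed assay in primary human foreskin fibroblasts. EGFR is read by ELISA 24 h after treatment and compared with DMSO controls.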

Read-out in experiment [18]: Interleukin-8 (IL8), CXCL8 (gene 3576)
The experiment can be described thus: BSK_hDFCGF_IL8: BioMAP Diversity Plus: hDFCGF Assay for Interleukin-8 (IL8) Biomarker Activity (AID 2283058). The note with it: primary human foreskin fibroblasts; actives raise or lower the signal. The method, boiled down:
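Cells used are human skin primary fibroblasts. Chemical is added, cultures run 24 h, then IL-8 is quantified by ELISA, and gain or loss versus DMSO control is fitted in both directions.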

The nature of experiment [19]: BSK_hDFCGF_Proliferation: Cell Proliferation Assessment in the BioMAP Diversity Plus: hDFCGF Assay (AID 2283059).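 Note: curves fitted for both rise and fall of signal versus DMSO baseline.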 The note with it: primary human foreskin fibroblasts. Summed up:
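Steps: dose primary human dermal fibroblasts (foreskin); […] fix in 10% TCA; stain with 0.1% SRB; read 560 nm; fit gain or loss of signal against DMSO.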

The source holds several records for some structures; these can differ, active in one and inactive in another. The source made the active and inactive calls. Rule for the calls: active = hit-call score of the fitted dose curve at least 0.9, where 1 is the maximum; inactive = score below 0.9.

In general, AC50 refers to the concentration at which the activity in the assay is half-maximal. `CC(C)(C)CC(C)(C)c1ccc(OCCOCC[N+](C)(C)Cc2ccccc2)cc1`: the outcome in [1] and in [17] was inactive. Also, the half-maximal activity concentration (AC50) is 7.3 µM (active) in experiment [2]; 6.1 µM (active) in experiment [3]; 7.89 µM (active) in experiment [4]; 8.21 µM (active) in experiment [5]; 8.03 µM (active) in experiment [6]; 7.66 µM (active) in [7]. Further, the AC50 in experiment [8] is 9.51 µM (active); in experiment [9], 5 µM (active); in experiment [10] it was 7.54 µM (active); in experiment [11], 6.62 µM (active); in experiment [12], 5 µM (active); in experiment [13], 8.05 µM (active). Further, the AC50 in experiment [14] was 7.34 µM (active); in experiment [15], 8.31 µM (active); in [16] it was 2.22 µM (active); in experiment [18], 5 µM (active); in experiment [19] it was 0.496 µM (active).
With `C=CC(C)(O)CCC=C(C)C` (stereo not given), the outcome in experiment [1], in experiment [2], in experiment [3], in [4], in experiment [5] and in experiment [6] was inactive. In addition, the result in experiment [7], in experiment [8], in [9], in experiment [10], in [11] and in experiment [12] was inactive. Moreover, the outcome in experiment [13], in [14], in [15], in experiment [16], in experiment [17] and in [18] was inactive. Besides, in experiment [19], the outcome was inactive. Besides, the concentration at half-maximal activity (AC50) in [7] was 4.81 µM (active).
Regarding `CC(C=O)Cc1ccc(C(C)(C)C)cc1` (stereo not given), the AC50 in [1] was 24.8 µM (active); in experiment [3], 28.8 µM (active); in [4] it was 27.5 µM (active); in [6], 30.6 µM (active); in experiment [7], 32.3 µM (active); in [8], 30.7 µM (active). For the same molecule, the AC50 in [10] is 31.3 µM (active); in experiment [12], 20 µM (active); in [14], 33.7 µM (active); in [15], 27.3 µM (active); in experiment [17] it was 32.1 µM (active); in experiment [19], 29.1 µM (active). The result in experiment [2], in experiment [5], in experiment [9], in [11], in experiment [13] and in experiment [16] was inactive. Besides, the outcome in experiment [18] was inactive.
With `C1=CC2C3C=CC(C3)C2C1` (stereo not given), the outcome in experiment [1], in experiment [2], in experiment [3], in experiment [4], in experiment [5] and in [6] was inactive. The result in [7], in experiment [8], in experiment [9], in experiment [10], in experiment [11] and in experiment [12] was inactive. Moreover, the outcome in experiment [13], in experiment [14], in experiment [15], in experiment [16], in experiment [17] and in experiment [18] was inactive. Moreover, the result in [19] was inactive.
`Oc1c(Cl)cc(Cl)c(Cl)c1Cc1c(O)c(Cl)cc(Cl)c1Cl`: the outcome in [1], in experiment [2], in [5], in [11] and in experiment [17] was inactive. For the same molecule, the AC50 in [3] was 2.28 µM (active); in [4], 8.79 µM (active); in [6] it was 30.7 µM (active); in experiment [7], 5.37 µM (active); in experiment [8], 19.8 µM (active); in experiment [9], 3.97 µM (active). The AC50 in experiment [10] was 7.17 µM (active); in experiment [12] it was 1.73 µM (active); in [13], 2.82 µM (active); in experiment [14], 1.97 µM (active); in [15], 9.96 µM (active); in experiment [16], 4.93 µM (active). Further, the values for the AC50 in experiment [18] and in experiment [19] were 3.96 µM (active) and 0.113 µM (active), respectively.
Regarding `CC(C)(N=C=O)c1cccc(C(C)(C)N=C=O)c1`, the result in [1], in experiment [2], in [3], in [4], in experiment [5] and in [6] was inactive. The outcome in experiment [7], in experiment [8], in experiment [9], in experiment [10], in [11] and in experiment [12] was inactive. The outcome in experiment [13], in [14], in experiment [15], in [16], in experiment [17] and in experiment [18] was inactive. Further, in [19], the AC50 was 29.9 µM (active).

For the origin of these results see PubChem BioAssay (EPA / NIEHS).
